Shown is part of a subset that was picked to be rich in hits.
ROC1-CUL1 inh: blocks human RBX1-Cullin-1 di-ubiquitin formation; P62877+Q13616; in vitro K48 di-Ub FRET, acceptor:donor ratio, 45 min; inhibition, % at 10 µM; hit rate 0.6% among 140,000; AID 1347404; in the data active = inhibition above about 25%
Each line names hits and unclear results; the compound was inactive in the other large screens.

Cc1cccc(-n2c(C)c(C)n3c4c(=O)n(C)c(=O)n(C)c4nc23)c1	ROC1-CUL1 inh 25.6
CCOC(=O)c1c(NC(=O)CSc2nc(-c3ccco3)cc(C(F)(F)F)n2)sc(C)c1C	none
Cc1ccc(N2NC(=O)/C(=C/c3ccc(-c4ccc(S(=O)(=O)Nc5nccs5)cc4)o3)C2=O)cc1C	ROC1-CUL1 inh 85
COc1ccc(Cc2nn3c(-c4ccccc4)nnc3s2)cc1OC	none
CCc1ccc(CNc2ccc(O)cc2)cc1	none
COCCN1C(=O)CC(CC(=O)N2CC3CCCC2C3)(c2ccccc2OC)C1=O (stereo not given)	none
C=CCN1C(=O)C(C(=O)NCCc2ccccc2)C(=O)c2ccccc21 (stereo not given)	none
COC(=O)Nc1nc2ccc(Sc3ccccc3NC(=O)c3ccccc3)cc2[nH]1	none
Nc1c(C=C2C=Nc3ccccc32)c(=O)nc2sc(C3CCCCC3)nn12	none
COc1c(I)cc(I)cc1/C=C1\C(=O)NN(c2ccc(Cl)c(Cl)c2)C1=O	ROC1-CUL1 inh 89.2
CC(C)(C)C1CCc2c(sc(NC(=O)c3ccco3)c2C(=O)O)C1 (stereo not given)	ROC1-CUL1 inh 39
COc1cc(/C=C2/C(=O)NN(c3ccccc3)C2=O)cc(I)c1O	none
Nc1cc(-c2cccc(-c3ccn[nH]3)c2)nc(N2CCOCC2)n1	none
CC(C)c1ccc(C(=O)Nc2nncs2)cc1	none
C=CCN1C(=O)/C(=C/c2ccc(Cl)cc2Cl)NC1=S	none
COc1ccc(CCNC(=S)Nc2c(Cl)cncc2Cl)cc1OC	none
Cc1cc(O)ccc1NC(=O)COc1cccc2ccccc12	none
CCOc1ccc(NC(=O)CS(=O)(=O)Cc2ccccc2)cc1	none
O=S(=O)(Cc1cccc(Cl)c1)NCCc1ccccc1	none
N#Cc1ccc(-c2ccc(/C=C3\SC(=Nc4ccccc4)N(Cc4ccco4)C3=O)o2)cc1	ROC1-CUL1 inh 53.0
CCOc1cc(CNc2ccc(C)c(Cl)c2)cc(Cl)c1OCc1ccc(Cl)cc1Cl	none
CC(=O)NS(=O)(=O)c1ccc(-c2ccc(/C=C3/C(=O)NN(c4cccc(C)c4)C3=O)o2)cc1	none
CCC(O)CN1CCN(c2ccc(C3CCCC3)cc2)CC1 (stereo not given)	none
Cc1c(/C=C2\SC(=O)NC2=O)cc(-c2ccccc2)n1-c1ccccc1	none
C=CCn1c(CNc2cccc3ccccc23)nnc1SCC(=O)N/N=C/c1ccc(OC)cc1OC	none
Oc1ccc(NCc2ccc(Br)cc2)cc1	ROC1-CUL1 inh 76
OCCN(C=NC1=NN(c2ccccc2)CC1)CCO	none
Cc1cc(/C=C2/SC(=S)NC2=O)c(C)n1-c1ccccc1	none
COc1ccc(CCNC(=O)C2Cc3ccccc3CN2S(=O)(=O)c2ccc(C)cc2)cc1OC (stereo not given)	none
O=C(Nc1cccc(Cl)c1)O/N=C1\CC2CCC1C2 (stereo not given)	none
CCNC(=O)C1CCN(Cc2c(F)cccc2Cl)CC1	none
O=C1N(Cc2cccc(F)c2F)CCCC1(O)CNC1CCCC1 (stereo not given)	ROC1-CUL1 inh 94.3
CC(C)COc1ccc(/C=C2/C(=O)NC(=S)N(c3ccc(F)cc3)C2=O)cc1	none
COc1ccc(Br)cc1CNc1ccc2[nH]c(=O)[nH]c2c1	none
COc1cc2c(cc1OC)CN(S(=O)(=O)c1ccc(Oc3ccccc3Cl)cc1)CC2	none
Cc1ccc(CCC(=O)N2CCC(Cn3cc(CO)nn3)CC2)cc1C	none
O=C1NC(=S)N=C1Cc1cc(Br)cc(Br)c1O	none
CC1=C(C(=O)Nc2ccccc2)C(c2cccs2)N2C(=O)CSC2=N1 (stereo not given)	none
COc1ccccc1-c1nnc2sc(/C=C/c3ccco3)nn12	none
Cc1n[nH]c(=S)n1/N=C/c1ccc(-c2ccccc2Cl)o1	none
CC(=O)N(C)C1=C(N2CCCC2)C(=O)c2ccccc2C1=O	none
O=C(CCn1cncn1)NCc1cccnc1Oc1cccc(C(F)(F)F)c1	none
CCOC(=O)c1nnn2c3ccccc3c(=O)n(CC(=O)c3ccc(Cl)cc3)c12	none
COc1ccccc1NC(=O)C1C(C)=Nc2nc(SCc3ccc(Cl)cc3)nn2C1c1ccccc1Cl (stereo not given)	none
CN1C2CCC1/C(=C/c1cccn1C)C(=O)/C2=C\c1cccn1C	ROC1-CUL1 inh 25
Cc1ccc2nc(NC(=O)c3cccc4c3-c3ccccc3C4=O)sc2c1	none
O=C(O)COc1c(Br)cc(CC2=NC(=O)N(Cc3ccccc3)C2=O)cc1Br	none
CC1CC(C)CN(C(=O)Cn2cnc3sc4c(c3c2=O)CCCC4)C1 (stereo not given)	none
COCCN(C(=O)CCc1nnc(Cc2cccc(C)c2)o1)C(C)C	none
O=C(CN1C(=O)c2cccc3cccc1c23)Nc1ccc2c(c1)OCO2	none
CC(C)C(=O)Nc1cc(Cl)ccc1N1CCN(C(=O)C(C)C)CC1	none
CCOC(=O)Cn1cc(/C=c2\sc3n(c2=O)C(c2ccc(SC)cc2)C(C(=O)OCC)=C(c2ccccc2)N=3)c2ccccc21 (stereo not given)	none
O=C1N(Cc2cccc(F)c2F)CCCC1(O)CNC1CCC1 (stereo not given)	none
CC1=NN(c2ccccc2)C(=O)C1C(=O)c1ccc(Cl)cc1 (stereo not given)	none
COC(=O)C1=C2C(=O)NCCN2C2=C(C(=O)CC(C)(C)C2)C1c1ccc(F)cc1 (stereo not given)	none
Cc1nc(N2C(=O)C(=O)C(C(=O)c3ccccc3)C2c2ccc(Br)cc2)sc1C (stereo not given)	none
CC1(C)C2CNC(=O)C(C)(n3ccnc3)C1C2 (stereo not given)	none
COc1ccc(C(=O)N2C[C@H](O)[C@@H](N3CCc4cc(SC)ccc4C3)C2)cc1	none
CCOc1ccccc1C1C(C(=O)Nc2ccccc2)C(C)=Nc2nc(-c3ccccc3)nn21 (stereo not given)	none
COc1ccc(NC(=O)CN2C(=O)S/C(=C/c3cccn3-c3ccc(C)c(C)c3)C2=O)cc1	none
COc1ccc(CC(=O)Nc2cc(OC)c(OC)cc2C(=O)O)cc1	none
CCOc1cc(CNc2ccc(O)cc2)cc(Cl)c1OCc1ccc(Cl)cc1	ROC1-CUL1 inh 86
CCc1nc2nc(C)c(Cc3ccccc3)c(=O)n2[nH]1	none
Cc1ccccc1C(=O)NC(C)C	none
CCCCOc1cccc(NC(=O)c2ccco2)c1	none
CSc1cccc(NC(=O)c2ccc(CN3CCCCC3)cc2)c1	none
O=C1C(C2Nc3ccccc3C2=O)=Nc2ccccc21 (stereo not given)	none
COc1cc(C)c(CC2=NC(=S)N(c3ccc(Cl)cc3)C2=O)cc1C(C)C	none
CCc1cccc2c(C(c3ccc(C)cc3)c3c[nH]c4c(CC)cccc34)c[nH]c12	none
COCc1cn(CC2CCN(C(=O)NCc3ccccc3F)CC2)nn1	none
CC(C)(C)C1CCc2c(sc3nc(SCC(=O)c4ccccc4)nc(SCC(=O)c4ccccc4)c23)C1 (stereo not given)	none
CCOC(=O)c1c(-c2ccc(-c3ccccc3)cc2)csc1NC(=O)CSc1nnc2ccccn12	none
Cc1ccc2cccc(OC(=O)c3ccc(Cl)c([N+](=O)[O-])c3)c2n1	none
CS(=O)(=O)c1ccc([N+](=O)[O-])cn1	ROC1-CUL1 inh 63
N=CC1Nc2ccccc2C1=O (stereo not given)	ROC1-CUL1 inh 31.1
Cc1ccc(C(=O)c2coc3ccc(O)c(Cl)c23)cc1	none
O=C(O)c1cc2oc3ccccc3c3ccccc3oc2cc1C(=O)Nc1cccc(Cl)c1	ROC1-CUL1 inh 39.9
